Laboratory results reported in the supplement of paper PMC3334620.
Whole data set: some 33,000 sequences, median “E-score (-0.5 to 0.5)” near -0.035, cut for the highest 2% near 0.34. The full list was thinned out, with the highest values kept by preference.

target: T1, Mot3 (UniProt P54785); assay: PBM E-score (8-mer binding enrichment) (E-score (-0.5 to 0.5)); higher = stronger / more preferred TF binding; conditions: protein concentration: 200 nM; construct: GST-full length
T1 sequence: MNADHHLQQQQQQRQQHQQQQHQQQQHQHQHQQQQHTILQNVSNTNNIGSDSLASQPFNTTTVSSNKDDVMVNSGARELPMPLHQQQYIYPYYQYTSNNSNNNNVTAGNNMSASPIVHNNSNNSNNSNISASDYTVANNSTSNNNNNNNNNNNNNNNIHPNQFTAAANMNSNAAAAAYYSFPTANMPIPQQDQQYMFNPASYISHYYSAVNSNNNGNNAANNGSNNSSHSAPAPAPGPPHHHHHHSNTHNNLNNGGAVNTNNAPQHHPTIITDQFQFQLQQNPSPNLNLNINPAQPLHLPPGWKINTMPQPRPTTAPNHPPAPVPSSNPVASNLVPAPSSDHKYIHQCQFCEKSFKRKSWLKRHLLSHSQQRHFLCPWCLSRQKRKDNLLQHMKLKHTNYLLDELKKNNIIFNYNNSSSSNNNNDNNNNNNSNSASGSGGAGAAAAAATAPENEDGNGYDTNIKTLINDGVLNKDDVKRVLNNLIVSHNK
In short: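 Full-length yeast transcription factors or their DNA-binding domains, GST-tagged and expressed with PURExpress, were applied at about 100-200 nM to universal all-10-mer Agilent arrays. These arrays had been made double-stranded by primer extension on fresh or once-stripped slides. Detection used fluorescent anti-GST, normalisation used masliner, and E-scores for ungapped eight-base words pooled with reverse complements came from the Universal PBM Analysis Suite.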

| Sequence | PBM E-score |
| --- | --- |
| CAGGCAGG | 0.306 |
| CAAGTTGC | 0.144 |
| GCGTAGAA | 0.232 |
| AAAACATT | 0.187 |
| GCATGTCA | 0.26 |
| GTGCGTAA | 0.356 |
| CGTGTTGA | 0.395 |
| CGTTACAC | 0.274 |
| GACACGTA | 0.26 |
| ACGCAACT | 0.0644 |
| GGTAGGGA | -0.104 |
| CCTTCAAA | 0.115 |
| CTTTTCCC | -0.0316 |
| CATGTTTC | 0.24 |
| ATCATGTG | 0.198 |
| CTCTACAC | 0.223 |
| TCGACTAA | -0.0673 |
| CCATGTTA | 0.339 |
| CGCACCTA | -0.125 |
| CGTACACG | 0.226 |
| TTAGGCAA | 0.481 |
| AAGTTTAA | 0.068 |

| Sequence | PBM E-score |
| --- | --- |
| CGGCAAAG | -0.226 |
| CTTCCTAA | 0.0478 |
| TAGCCAGA | -0.0655 |
| CCGTTTCA | -0.123 |
| ATCGCTTC | -0.178 |
| ACATGCGT | 0.341 |
| TATAGTCA | 0.188 |
| TTAGGAAA | 0.351 |
| GGATGCGA | -0.246 |
| CGAAGGTA | 0.366 |
| ATAATTAC | 0.258 |
| GAGGCCCC | -0.242 |
| ATCAACAT | 0.339 |
| ATCTACCG | -0.115 |
| AGTGTAGA | 0.151 |
| AAGAGAAC | 0.0546 |
| CGCACATA | -0.146 |
| GACATGTA | 0.355 |
| ACGTAACG | 0.0865 |
| CGTAGGTA | 0.285 |
| AAGGCACT | 0.486 |
| CAATTGCA | -0.0452 |

| Sequence | PBM E-score |
| --- | --- |
| AACTCTAG | 0.00906 |
| ATTACCTA | 0.332 |
| TCAACACA | 0.353 |
| ACCTGTTA | 0.167 |
| CGTAGGCA | 0.487 |
| ACATGTAC | 0.333 |
| ATAACAGG | 0.229 |
| ACATGAAT | 0.294 |
| ATACATAC | 0.28 |
| AGTACACG | 0.357 |
| GTACACGA | 0.327 |
| GGGGCAAC | -0.0256 |
| AGTTCTCG | -0.137 |
| ATCTTAAG | -0.14 |
| CCAAGTCG | -0.155 |
| GTAAGGAA | 0.366 |
| GCAGGACC | -0.237 |
| TCTATAGA | -0.152 |
| TGGCCACA | -0.096 |
| GTCAGGCA | 0.469 |
| ATCCAGCG | -0.127 |
| ATTACGTG | 0.383 |

| Sequence | PBM E-score |
| --- | --- |
| CTGTACAC | 0.265 |
| GCTACACA | 0.253 |
| CGCTAAAG | -0.0919 |
| CCAGTATA | -0.178 |
| AAGGCGCT | 0.353 |
| CTGTGTAC | 0.294 |
| AGGCAGAT | 0.0714 |
| ACGAAAAT | 0.163 |
| GCCCCCTA | -0.355 |
| GCAGGTCC | -0.168 |
| ACATCTTA | 0.0996 |
| GCGTGGAA | -0.104 |
| CCTGAACA | 0.23 |
| ATGCCTCA | 0.111 |
| CTTGTTAA | 0.355 |
| AGATGTAT | 0.133 |
| AAACTGAA | 0.0399 |
| ACAACAAT | 0.182 |
| AAGATCTC | -0.0117 |
| CTGTTAAC | 0.199 |
| ATCGAACC | -0.089 |
